# Compounds with a hit are over-represented: about 3.3% of the library has one in this group of screens.
# BoNT-A LC inh2 – inhibitors of Botulinum neurotoxin A light chain protease; inhibition, % at 10 µM; AID 588499; multiplex microsphere protease substrate cleavage, flow cytometry; 360,000 compounds, 0.17% hits; note: plate controls were buffer without enzyme for full effect and enzyme alone for no effect
# Autofluor counter – flagged as autofluorescent in microsphere protease counterscreen | compound autofluorescence counterscreen, microsphere flow cytometry; active compounds read high | fluorescence intensity (test concentration not listed) | 360,000 compounds, 3.1% hits | AID 624483; in the data active = fluorescence intensity above about 16000; inconclusive = no clear call, values can overlap the other calls
# SSB-PriA inh – K. pneumoniae PriA-SSBct interaction inhibition. AlphaScreen SSBct-PriA binding, biotinylated peptide. inhibition, % at 33 µM. 430,000 compounds, 0.6% hits. AID 1272365; in the data active = inhibition mostly above about 37%, no sharp cut-off; inactive = mostly below about 20%;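 note: plate controls were negative control peptide for no effect and reference peptide for full effect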
# Anthrax LF inh2 – inhibitors of Bacillus anthracis lethal factor protease; multiplex microsphere protease cleavage assay, LF; inhibition, % at 10 µM; 360,000 compounds, 0.12% hits; AID 588501; note: plate controls were buffer without enzyme for full effect and enzyme alone for no effect
# MazEF act – activators of E. coli MazEF toxin-antitoxin RNase; activation, % at 20 µM; AID 504720; FAM/BHQ RNA-DNA oligo cleavage fluorescence, 5 h; 350,000 compounds, 0.32% hits; in the data active = activation above about 50%
# BoNT F protease – blocks Botulinum neurotoxin F light chain protease; Multiplex microsphere protease cleavage assay, flow cytometry; inhibition, % at 10 µM; 360,000 compounds, 0.22% hits; AID 588497; in the data active = inhibition above about 35%, passing the limit was not always enough; inconclusive = no clear call, values can overlap the other calls; note: plate controls were buffer without enzyme for full effect and enzyme alone for no effect
# The depositor's hits bear a star; ? = inconclusive; . = not tested or not shown; ! = a repeat was not active. Cut-off read from the data, not from the text of the source, unless noted: active = inhibition above about 30%; inconclusive = no clear call, values can overlap the other calls; inactive = below that.
SMILES,BoNT-A LC inh2,Autofluor counter,SSB-PriA inh,Anthrax LF inh2,MazEF act,BoNT F protease
CC(C)CCOP(=O)(c1ccc(N(C)C)cc1)C(O)c1ccccn1 (configuration not stated),1,16641*,-4,3,4,0
S=C(Nc1ccc2nccnc2c1)N1CCOCC1,1,2575,71*,0,1,-4
CCOC(=O)c1cc(C(=O)NCc2ccc(Cl)cc2Cl)nn1C,0,2345,-17,-2,-4,-2
Cc1ccc(-c2nc(CS(=O)CC(=O)N3CCC4(CC3)OCCO4)c(C)o2)cc1 (configuration not stated),0,21619*,.,0,.,2
CC(=O)N1CCc2cc(S(=O)(=O)NC(CC(C)C)C(=O)N3CCn4c3nc3ccccc34)ccc21 (configuration not stated),1,21252*,-1,1,-6,-2
COc1ccc(NC(=O)CSc2ccc(-c3ccccn3)nn2)cc1OC,-2,9038,72*,2,6,-13
O=C1c2ccccc2C(=O)N1Cc1ccc2c(c1)OCO2,0,8057,-23,-5,6,-1
Cc1ccc(SCCC(=O)Nc2nnc(-c3ccco3)o2)cc1,.,.,6,.,.,.
COc1ccc(C)cc1NC(=O)COCC(=O)O,0,20410*,-7,0,1,0
CCC(C)C(N)C(=O)NC(CCC(=O)OCc1ccccc1)C(N)=O (configuration not stated),-1,3274,-10,2,68*,-10
CC1CN(CCOc2ccc([N+](=O)[O-])cc2)CC(C)O1 (configuration not stated),0,2113,-13,-1,2,8
COc1ccccc1NC(=O)CN(Cc1ccco1)C(=O)c1cccs1,0,23213*,4,-4,-1,0
C=CCNC(=O)C(=O)Nc1ccc(N2CCCS2(=O)=O)cc1,.,.,-20,.,.,.
Cc1nnc(SC(C)C(=O)Nc2ccc(S(=O)(=O)N3CCCCCC3)cc2)s1 (configuration not stated),0,22908*,-17,-2,7,-1
Cc1nc2n(c(=O)c1C)CCCN2,.,.,-2,.,.,.
COc1ccc(Cn2ccnc2)cc1Br,-1,23086*,-1,0,9,-5
COc1ccc(N2CCN(C(=O)c3ccc(COc4ccc([N+](=O)[O-])cc4)o3)CC2)cc1,15,2869,40*,2,5,-13
c1cnc2c(c1)ccc1c2ccc2cccnc21,.,.,21,.,.,.
Cc1c(O)ccc(C(=O)COc2ccccc2F)c1O,2,?,-10,-12,0,14
Cc1c(CCO)c(=O)n(C)n1C(=O)c1ccc(F)cc1,0,5409,-11,-2,0,4
Cc1cccc(CC(=O)NCCNC(=O)c2ccc(NC(=O)C3CC3)cc2)c1,.,.,-11,.,.,.
Cc1n[nH]c(C)c1S(=O)(=O)NCCOc1ccc(-c2ccc(F)cc2)nn1,.,.,4,.,.,.
COC(=O)c1c(NC(=O)Cc2cccs2)sc2c1CCCC2,0,2143,-6,0,-3,-12
C[C@H](NC(=O)NCc1cccs1)C(=O)O,3,21235*,0,3,6,7
c1ccc(Oc2cnc3ccccc3n2)cc1,1,23310*,-3,-1,5,1
SMILES,BoNT-A LC inh2,Autofluor counter,SSB-PriA inh,Anthrax LF inh2,MazEF act,BoNT F protease
CN(C)c1ccc(C=Nc2ccccc2CC(c2c[nH]c3ccccc23)c2c[nH]c3ccccc23)cc1,.,.,-7,.,.,.
CCOC(=O)C1=C(Cn2cnc3ccccc32)NC(=O)NC1c1ccc(Cl)cc1 (configuration not stated),0,9511,5,-1,-6,-9
CCc1ccc(NC(=O)CCCOc2cc(=O)n(C)c3ccccc23)cc1,0,3765,.,-4,.,-2
COC(=O)NC(=O)c1c(NC(=O)C(c2ccccc2)c2ccccc2)sc(C)c1C,.,.,2,.,.,.
CN(C)c1ccc(C(CNC(=O)C(=O)NCc2ccc(F)cc2)N2CCOCC2)cc1 (configuration not stated),.,.,12,.,.,.
Cc1ccc2c(c1)N(CCC(=O)N1CCC3(CC1)OCCO3)C(=O)CO2,0,22602*,-8,-1,-1,0
Cc1ccc(/C=C(\NC(=O)c2ccccc2)C(=O)N2CCCCC2)cc1,-2,4428,0,-5,8,-7
COc1ccc(NC(=O)Cc2cc(-c3ccc(Cl)cc3)on2)cc1OC,.,.,-5,.,.,.
CC1CCCN(CCOCCOc2ccc(Cl)cc2Br)C1 (configuration not stated),1,21666*,-14,-9,-3,1
Oc1ccc(Cl)cc1/C=C/c1ccc2cccc(O)c2n1,0,4138,-3,2,60*,-15
O=C(Cn1nnc2ccccc21)Nc1ccccc1-c1cn2ccccc2n1,.,.,-15,.,.,.
CCN(c1ccc(OC)cc1)S(=O)(=O)c1ccc2c(c1)CCN2C(=O)CCC(=O)O,-3,16864*,-10,-2,4,-5
COc1cc(CNc2ccc(C)c(C)c2)cc(OC)c1OC,-4,17356*,-9,-6,-12,-9
COc1ccc(-c2csc(N(CC3CCCO3)C(=O)c3cccs3)n2)cc1 (configuration not stated),?,22735*,-21,-2,2,-4
Cc1cccc(C)c1OCC(O)CN1CCCCC1C (configuration not stated),.,.,-10,.,.,.
CCOC1=CC(=Cc2c(N)n3nc(-c4ccccc4)sc3nc2=O)C=CC1=O,.,.,-6,.,.,.
O=C(Cn1c(=O)c2c(ncn2Cc2ccccc2)n(Cc2ccccc2)c1=O)NC1CC1,1,19673*,-4,-2,-30,0
CCOC(=O)c1cnc(SCC(=O)N2CCN(c3ccccc3)CC2)nc1N,1,3596,-10,1,7,17
CC1CCN(CCCNC(=O)c2coc3nc4ccccc4nc23)CC1,1,5057,5,9,6,10
COc1ccc2nc(SCC(=O)Nc3ccccc3C)[nH]c2c1,0,20993*,5,0,1,0
O=C(NC1CCCC1)c1cc2nc(-c3ccccc3)cc(-c3ccccc3)n2n1,0,4954,-17,-3,0,-3
Oc1ccc(CNc2ncccn2)c2cccnc12,.,.,76*,.,.,.
COc1ccc(N2C(=O)CC(=O)NC2=O)cc1,1,8548,-6,4,-2,7
O=C(CCSc1nnc2ccc3ccccc3n12)Nc1ccc(F)cc1,1,3449,-10,1,-29,9
Cc1ccc(NC(=O)CCCn2nc(-c3cccs3)ccc2=O)cc1F,.,.,-2,.,.,.
O=S(=O)(c1ccc(Cl)cc1)c1nc(-c2cccs2)oc1N1CCOCC1,.,.,44*,.,.,.
N#CC1=C(N)Oc2n[nH]c(-c3ccccn3)c2C1c1c(F)cccc1Cl (configuration not stated),0,2453,42*,1,2,-8
Cc1cc(NCc2ccccc2)nc(-c2ccccc2O)n1,?,20264*,-80,0,-4,-2
CCOC(=O)N1CCN(C(=O)c2ccc3c(=O)n(Cc4ccccc4OC)c(=S)[nH]c3c2)CC1,0,16581*,7,-3,4,0

# Compound activity: PubChem, several laboratories
